Compounds without any hit were thinned out: in the full panel of roughly 83,000, 20% have a hit.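 How to read the values: 0–100, growth inhibition (40 = 60% inhibited); 0, no net growth; -100 to 0, cell death (-40 = 40% of starting cells died; -100 = all dead).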 Calls of active or inactive are those of the source. How the source made its calls: active means growth percent below 10; inactive means the rest.
tested on: RXF 393 renal; test: NCI-60 one-dose screen, 48 h (100 = growth as untreated, 0 = no growth, -100 = all killed); details: 10 µM

Structure (SMILES)	growth
N#CCc1csc(Cc2ccccc2)n1	119% (inactive)
Cc1[nH]c2ccccc2c1/C=N/Nc1ncnc2sc3c(c12)CCN(CC(=O)OC(C)(C)C)C3	-0.516% (active)
CCCc1cn(CC(=O)Nc2nc3ccccc3s2)nn1	114% (inactive)
C/C=C/CSC(C)(C)C(=O)NC	110% (inactive)
Cc1ccc(Cl)cc1NC(=O)CCl	91.8% (inactive)
CCOC(=O)c1cc(C(=O)c2ccc(OC)c(OC)c2)n2c1ccc1ccc3cccnc3c12	24.8% (inactive)
Cc1c(Cl)cccc1NC(=O)CCCl	112% (inactive)
Cc1ccc(NCCNCC(C)(C)O)c2c(=O)c3ccc(Cl)cc3sc12	24.2% (inactive)
OCC1OC(n2cnc3c(NCc4ccco4)ncnc32)C(O)C1O (centres undefined)	-13.7% (active)
NS(=O)(=O)Oc1ccc(NC(=O)C2CCCCCC2)cc1	116% (inactive)
COc1cc(-c2nn(-c3ccc(NC(=O)NCCNS(=O)(=O)c4ccc(F)cc4)cc3)cc2-c2ccncc2)ccc1Cl	2.59% (active)
NS(=O)(=O)Oc1ccc2c(ccn2C(=O)C23CC4CC(CC(C4)C2)C3)c1	115% (inactive)
COc1ccc(-c2cc(-c3ccc(Cl)cc3)nc(SCCCC(=O)NO)n2)cc1	-21% (active)
Nc1cc(Br)c(-c2nn3c(CCC(=O)c4nc5ccccc5[nH]4)nnc3s2)c(Br)c1	109% (inactive)

tested on: SF-268 CNS; test: as above; details: 10 µM

Structure (SMILES)	growth
CC(C)N(CCOc1cccc(-c2nc3sccn3c2-c2ccnc(S(C)(=O)=O)n2)c1)C(C)C	92.5% (inactive)
O=C(CSc1nnc(-c2ccc(Cl)cc2)o1)Nc1ccc(C(=O)/C=C/c2ccc(Cl)cc2)cc1	99.7% (inactive)
CC[C@@H](C(=O)[C@@H](C)[C@@H](O)[C@H](C)[C@@H]1O[C@@H]([C@@H](CC)C(=O)N(CC)CC)CC[C@@H]1C)C1O[C@]2(C=CC(=O)[C@]3(CC[C@@](C)([C@H]4CC[C@](O)(CC)[C@H](C)O4)O3)O2)[C@H](C)C[C@@H]1C (some centres undefined)	46.4% (inactive)
COc1ccc(-c2onc(N)c2-c2cc(OC)c3c(c2)OCO3)cc1	50.1% (inactive)
CCN(CC)CCOc1cccc2c1C(=O)c1cccc(OCCN(CC)CC)c1C2=O	40.8% (inactive)
COc1cc(/C=C/c2cc(/C=C/c3ccc(O)c(OC)c3)n(C(=O)Nc3ccc(C)cc3)n2)ccc1O	-11.5% (active)
CCOC(=O)c1cc(C(=O)c2ccc(F)cc2F)n2ccccc12	85.7% (inactive)
COc1cc2c(cc1NC(=O)C(Cl)Cl)-c1ccc(NC(=O)C(Cl)Cl)cc1C2	-31.2% (active)
COc1ccc(-c2cc(-c3ccccc3)nc(SCCCC(=O)NO)n2)cc1	-18.8% (active)
O=S(=O)(Oc1ccc(-c2ccc3sccc3c2)cc1)c1ccc(F)cc1	108% (inactive)
COc1cc(-c2nn(-c3ccc(NC(=O)NCCCNC(=O)c4ccccc4)cc3)cc2-c2ccncc2)ccc1Cl	37.6% (inactive)
CN(C)CCCOc1ccc(OCCCN(C)C)c2c1C(=O)c1ccccc1C2=O	-4.36% (active)
COc1cccc(C2C(C#N)=C(N)Oc3cc(N)ccc32)c1 (centres undefined)	47.1% (inactive)
COc1cc(/C=C/c2cc(/C=C/c3ccc(O)c(OC)c3)[nH]c(=O)n2)ccc1O	48.2% (inactive)
COc1ccc2nc(-c3ccc(Cl)cc3)cc(-c3nnc(SC/C(=N\O)c4ccccc4)n3-c3ccccc3)c2c1	83.5% (inactive)
CCOC(=O)CN(c1sc(C)c(C)c1C(=O)OCC)S(=O)(=O)c1ccc(C)cc1	107% (inactive)
COc1ccc(/C=C2/SC(=S)NC2=O)c(OC)c1OC	80.5% (inactive)
CC(C)(C)OC(=O)N1CCc2c(sc3ncnc(N/N=C/c4ccccc4Br)c23)C1	87.8% (inactive)
NC(CSC(c1ccccc1)(c1ccccc1)c1cccc2ccccc12)C(=O)O (centres undefined)	85% (inactive)
CN(C)CCCOc1ccccc1NC1=C(Cl)C(=O)C(Nc2ccccc2OCCCN(C)C)=C(Cl)C1=O	-88.1% (active)

Structure (SMILES)	growth
NS(=O)(=O)c1ccc(Br)cc1	98.3% (inactive)
CN(C)CCCOc1ccc(NC2=C(Cl)C(=O)C(Nc3ccc(OCCCN(C)C)cc3)=C(Cl)C2=O)cc1	-51.2% (active)
COc1ccc(-c2n[nH]nc2-c2cc(OC)c3c(c2OC)OCO3)cc1	48.8% (inactive)
C=CCn1c(SCC(=O)Nc2ccc(C(=O)/C=C/c3cc(OC)c(OC)c(OC)c3)cc2)nnc1-c1cc(-c2ccc(Cl)cc2)nc2ccccc12	90.9% (inactive)
COc1ccc(C2=Cn3c(CCC(=O)c4nc5ccccc5[nH]4)nnc3SC2)cc1	107% (inactive)
CCN1CCN(CCC(=O)Nc2cccc(-n3cc(-c4ccncc4)c(-c4ccc(Cl)c(OC)c4)n3)c2)CC1	35.4% (inactive)
N#CCc1csc(Cc2ccccc2)n1	100% (inactive)
Cc1[nH]c2ccccc2c1/C=N/Nc1ncnc2sc3c(c12)CCN(CC(=O)OC(C)(C)C)C3	93.8% (inactive)
CCCc1cn(CC(=O)Nc2nc3ccccc3s2)nn1	98.8% (inactive)
C/C=C/CSC(C)(C)C(=O)NC	103% (inactive)
Cc1ccc(Cl)cc1NC(=O)CCl	79.3% (inactive)
CCOC(=O)c1cc(C(=O)c2ccc(OC)c(OC)c2)n2c1ccc1ccc3cccnc3c12	51.8% (inactive)
Cc1c(Cl)cccc1NC(=O)CCCl	97.8% (inactive)
Cc1ccc(NCCNCC(C)(C)O)c2c(=O)c3ccc(Cl)cc3sc12	39.4% (inactive)
OCC1OC(n2cnc3c(NCc4ccco4)ncnc32)C(O)C1O (centres undefined)	44.6% (inactive)
NS(=O)(=O)Oc1ccc(NC(=O)C2CCCCCC2)cc1	98.5% (inactive)
COc1cc(-c2nn(-c3ccc(NC(=O)NCCNS(=O)(=O)c4ccc(F)cc4)cc3)cc2-c2ccncc2)ccc1Cl	7.56% (active)
NS(=O)(=O)Oc1ccc2c(ccn2C(=O)C23CC4CC(CC(C4)C2)C3)c1	111% (inactive)
COc1ccc(-c2cc(-c3ccc(Cl)cc3)nc(SCCCC(=O)NO)n2)cc1	2.08% (active)
Nc1cc(Br)c(-c2nn3c(CCC(=O)c4nc5ccccc5[nH]4)nnc3s2)c(Br)c1	99.7% (inactive)

— PubChem BioAssay (NCI)
